Source: PubChem BioAssay AID1347383 (Zoeller Lab, School of Medicine, Boston University, 2020)
Active and inactive are the calls of the source.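 The calls were made as follows: active = cell survival after UV exposure 2 SD above solvent-only control wells at 10 µM, confirmed on one or two repeats; inactive = the rest.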

assay: cell survival after pyrene fatty acid photosensitization – ZR-82 cells, Analyticon library, screen 2, phospholipid biosynthesis inhibitor project, primary screen (AID 1347383); conditions: ZR-82 CHO cells, pyrene-fatty acid UV killing, CellTiter Blue, at 10 µM; peroxisome-deficient CHO-K1 variant, with DGAT-1, DGAT-2 and ACAT inhibitors unless noted;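 also: survival reflects blocked phospholipid synthesis cutting uptake of the phototoxic fatty acid; compound and fatty acid exposure 3 h then viability read next day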

Row | SMILES | outcome
1 | CC(=O)NCCc1c[nH]c2ccccc12 | inactive [setting not given]
2 | CC1CC(C)C(=O)C(C(O)CC2CC(=O)NC(=O)C2)C1 (stereo not drawn) | inactive
3 | C=C[C@H]1CN2CC[C@H]1C[C@@H]2[C@@H](O)c1ccnc2ccccc12 | inactive
4 | CC(C)(C)C1(O)C[C@@H]2OC(=O)C[C@@]23C(=O)O[C@@H]2OC(=O)[C@@H](O)[C@]213 (stereo partly drawn) | inactive
5 | OCC(O)Cc1ccc2c(c1)OCO2 (stereo not drawn) | inactive [setting not given]
6 | C[C@]12CC[C@H](O)CC1=CC[C@@H]1C2CC[C@]2(C)[C@@H](C3=CC(=O)OC3)CC[C@]12O (stereo partly drawn) | inactive
7 | C=C(C)[C@H]1CCC(C)=C[C@@H]1c1c(O)cc(CCCCC)cc1O | inactive
8 | Oc1cc(O)cc(/C=C/c2ccc(O)cc2O)c1 | inactive
9 | COc1ccc([C@@]23CC[C@H](O)C[C@@H]2N(C)CC3)cc1OC | inactive
10 | C=CC1C[N+]2([O-])CCC1CC2C(O)c1ccnc2ccc(OC)cc12 (stereo not drawn) | inactive
11 | C=C(C)[C@H]1CCC(C)=C[C@@H]1c1c(O)cc(CCCCC)c(C(=O)O)c1O | inactive
12 | C[C@]12CC[C@@H](O[C@@H]3O[C@H](CO)[C@@H](O)[C@H](O)[C@H]3O)C[C@@]1(O)CCC1C2CC[C@]2(C)[C@@H](C3=CC(=O)OC3)CC[C@]12O (stereo partly drawn) | inactive
13 | COc1cc2c(cc1OC)[C@@]13CCN4CC5=CCO[C@H]6CC(=O)N2[C@H]1[C@H]6[C@H]5C[C@H]43 | inactive [setting not given]
14 | CC1(C)C=C2C(=O)C(C)(C)C(=O)C(C)(C)C2(O)OO1 (stereo not drawn) | inactive
15 | CCCCCCCCCCCCCCCc1cccc(O)c1O | inactive
16 | O=C1N[C@@H](Cc2ccccc2)CN2CCCC[C@@H]12 | inactive
17 | C[C@@H]1CCC2[C@@H](C)C(=O)OC3O[C@]4(C)CCC1[C@]32OO4 (stereo partly drawn) | inactive
18 | C=C1C(=O)CC2OC2(C)CC2OC(=O)C(=C)C2C(O)C1OC(=O)/C(C)=C\C (stereo not drawn) | inactive
19 | C=CC(C)(C)c1cc2c(O)c3c(c(C(C)(C)C=C)c2oc1=O)OC(C)(C)C=C3 | inactive
20 | CO[C@@H]1[C@H](O)[C@@H](O[C@@H]2C[C@H]3CC[C@@H]4C(CC[C@]5(C)[C@@H](C6=CC(=O)OC6)CC[C@]45O)[C@@]3(C)[C@H](O)C2)O[C@H](C)[C@@H]1O (stereo partly drawn) | inactive
21 | COc1ccc(CC2C(=O)OCC2Cc2ccc3c(c2)OCO3)cc1OC (stereo not drawn) | inactive
22 | CC(=O)O[C@H]1C(=O)[C@]2(C)C(O)C[C@H]3OC[C@@]3(OC(C)=O)[C@H]2[C@H](OC(=O)c2ccccc2)[C@]2(O)C[C@H](O)C(C)=C1C2(C)C (stereo partly drawn) | inactive
23 | CC(C)[C@@H](C)/C=C/[C@@H](C)[C@H]1CC[C@@H]2[C@]1(C)CCC1[C@]23C=C[C@]2(C[C@@H](O)CC[C@]12C)OO3 (stereo partly drawn) | inactive
24 | CO[C@@H]1[C@@H](O)[C@H](C)O[C@@H](O[C@H]2CC[C@]3(C)C4CC[C@]5(C)[C@H](C6=CC(=O)OC6)CC[C@]5(O)C4CC[C@@H]3C2)[C@H]1OC(C)=O (stereo partly drawn) | inactive
25 | CC1=CC2/C=C(\C)CCC(O)C(O)/C=C/C(=O)C23C(=O)NC(CC(C)C)C3C1C (stereo not drawn) | inactive
26 | CC(C)=CCOc1c2occc2cc2ccc(=O)oc12 | inactive [setting not given]
27 | COc1ccc2c3c([nH]c2c1)C(C)=NCC3 | inactive [setting not given]
28 | CN1C(=O)c2ccccc2NC(=O)[C@]12O[C@@H]2c1ccccc1 | inactive
